From PubChem BioAssay (NCI)
This is part of a sample that, as a whole, favours compounds with a hit. Of some 83,000 tested, about 20% had one in any assay.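 In brief: 96-well plates, 48 h treatment, single concentration, percent growth endpoint.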 A number with no mark means an inactive call. Calls of active or inactive are those of the source. How the source made its calls: active means growth percent below 10; inactive means the rest.

Tests used:
Test in all cases: NCI-60 one-dose screen, 48 h (100 = growth as untreated, 0 = no growth, -100 = all killed)
Settings in all cases: 10 µM unless noted
NCI-H23 lung = test system: NCI-H23 lung
NCI-H226 lung = test system: NCI-H226 lung
NCI-H322M lung = test system: NCI-H322M lung
HOP-62 NSCLC = test system: HOP-62 NSCLC
NCI-H460 lung = test system: NCI-H460 lung
HOP-92 NSCLC = test system: HOP-92 NSCLC
NCI-H522 lung = test system: NCI-H522 lung
A549/ATCC NSCLC = test system: A549/ATCC NSCLC
786-0 renal = test system: 786-0 renal
COLO 205 colon = test system: COLO 205 colon
DU-145 prostate = test system: DU-145 prostate
K-562 leukemia = test system: K-562 leukemia
MALME-3M melanoma = test system: MALME-3M melanoma
MDA-MB-231 breast = test system: MDA-MB-231 breast
SF-268 CNS = test system: SF-268 CNS
SF-295 CNS = test system: SF-295 CNS
SF-539 CNS = test system: SF-539 CNS
UACC-257 melanoma = test system: UACC-257 melanoma
M14 melanoma = test system: M14 melanoma

Row | Structure (SMILES) | growth (NCI-H23 lung) | growth (NCI-H226 lung) | growth (NCI-H322M lung) | growth (HOP-62 NSCLC) | growth (NCI-H460 lung) | growth (HOP-92 NSCLC) | growth (NCI-H522 lung) | growth (A549/ATCC NSCLC) | growth (786-0 renal) | growth (COLO 205 colon) | growth (DU-145 prostate) | growth (K-562 leukemia) | growth (MALME-3M melanoma) | growth (MDA-MB-231 breast) | growth (SF-268 CNS) | growth (SF-295 CNS) | growth (SF-539 CNS) | growth (UACC-257 melanoma) | growth (M14 melanoma)
1 | C=Cc1cc[n+](CCCCCCCCCCCC)cc1 | 102% | 103% | 114% | 111% | 98.3% | 134% | 110% | 103% | 106% | 118% | 105% | 93.8% | 111% | 99.9% | 99.7% | 106% | 104% | 111% | 102%
2 | COc1ccc(C(O)c2cc3c(N)c(C(=O)Nc4ccc(Cl)cc4)sc3nc2C)cc1 (centres undefined) | 32.7% | 45.3% | 44.6% | 29.2% | 5.37% (active) | 49.3% | 7.8% (active) | 29.5% | 55.2% | 13.6% | 6.92% (active) | 3.42% (active) | 21% | 41.8% | 42.8% | 14.5% | 20.7% | 56.4% | 7.86% (active)
3 | CC(=O)N1N=C(c2cccc(Nc3ccncc3)c2)CC1c1ccccc1 (centres undefined) | 93.3% | 95.3% | 93.3% | 92.5% | 95.1% | 55.9% | 91.7% | 85.2% | 4.92% (active) | 81.5% | 99.5% | 11.8% | 76.7% | 83.9% | 91% | 87.5% | 80.9% | 92.6% | -76.2% (active)
4 | O=C1c2cccnc2C(=O)c2nc3cc(N4CCN(C5CC5)CC4)ccc3nc21 | -56.5% (active) | -49.1% (active) | -96.7% (active) | -56.6% (active) | -54.1% (active) | 62.5% | -50.5% (active) | -53.3% (active) | 28.1% | -68.3% (active) | -75.9% (active) | 0.866% (active) | -100% (active) | 15.1% | 12.5% | -88.9% (active) | -99.4% (active) | -84.5% (active) | -91.2% (active)
5 | O=c1nc2n(nc1/C=C/c1ccco1)CC(c1ccc(Cl)cc1)=NN2 | 93% | 100% | 84.2% | 82.9% | 108% | 87.6% | 79.4% | 104% | 95.7% | 110% | 115% | 53.6% | 92% | 117% | 109% | 97.9% | 104% | 104% | 104%
6 | COc1ccc(-c2nc(SCCC(C)C)nc(N/N=C(/C)c3ccc(C)cc3)c2C#N)cc1 | 84.5% | 91.7% | 87.4% | 93.9% | 99.7% | 62.2% | 87.2% | 99.3% | 102% | 109% | 104% | 94.6% | 103% | 71% | 93.2% | 97.7% | 86.9% | 98% | 90.4%
7 | CCN(CC)CCCCCCNc1cc(OC)cc2cccnc12 | 85.5% | 97.4% | 96% | 92.1% | 32.6% | 85.2% | 5.26% (active) | 80.3% | -50.7% (active) | -68.9% (active) | 40.8% | -47.8% (active) | -77.4% (active) | 32.6% | 79.3% | 86.5% | 68.5% | 115% | -28.7% (active)
8 | COc1ccc(C(=O)/C=C/c2c(OC)cc(OC)cc2OC)c(OC)c1 | 26.1% | 69.5% | 56.2% | 40.4% | 8.76% (active) | 31.5% | -6.76% (active) | 31.6% | 26.2% | 8.18% (active) | 18.3% | 18.5% | 3.17% (active) | 44.4% | 36.5% | 11.3% | 8.25% (active) | 28.9% | 4.81% (active)
9 | c1ccc(C2CC(c3cccc(Nc4ccncc4)c3)=NN2c2ccccc2)cc1 (centres undefined) | 85.8% | 96.1% | 82.5% | 71.1% | -41.9% (active) | 55.5% | 89.1% | 50.9% | 68.4% | -58% (active) | 67.7% | 0.756% (active) | -12.1% (active) | 75.3% | 86.6% | 78.6% | 78.1% | 34% | -57.4% (active)
10 | CC1(C)CCCN1CCCN1c2ccccc2Sc2ccc(Cl)cc21 | 72.5% | 82.9% | 74.1% | 77% | 60.8% | 62.9% | 76.6% | 83.8% | 54.2% | 43.6% | 78.5% | 14.2% | 67.2% | 45.5% | 76.3% | 68.2% | 78.2% | 105% | 39.1%
11 | Cc1ccc(C2CC(c3cccc(Nc4ccncc4)c3)=NN2c2ccccc2)cc1 (centres undefined) | -69.3% (active) | 28.9% | -87.4% (active) | -67% (active) | -77.8% (active) | -90.7% (active) | -65.1% (active) | -60.2% (active) | 22.1% | -69% (active) | -72.2% (active) | -15.6% (active) | -92.8% (active) | -87.9% (active) | -73.1% (active) | -91.3% (active) | -96.9% (active) | -55.7% (active) | -49.8% (active)
12 | COc1ccc(NC(=O)c2sc3nc(C)c(C(=O)c4ccc(OC)cc4)cc3c2N)cc1 | 73.9% | 87.9% | 40.3% | 43% | 9.29% (active) | 67.3% | 40.7% | 24.6% | 59.9% | 42.9% | 65.4% | 23.3% | 37.9% | 60.2% | 61.8% | 44.3% | 51% | 55.8% | 32.8%
13 | Cc1c(C2=CCCCC2)c2ccccn2c1C(=O)c1cccc(S(=O)(=O)N2CCOCC2)c1 | 75.6% | 93.2% | 80.7% | 70% | 92.7% | 53.9% | 68.1% | 69.4% | 51% | 102% | 98.3% | 57.4% | 73.5% | 92% | 75% | 34.6% | 97.2% | 86.8% | 61.9%
14 | Clc1ccc(C2CC(c3cccc(Nc4ccncc4)c3)=NN2c2cc(Cl)cc(Cl)c2)cc1 (centres undefined) | 79.6% | 88.7% | 81.6% | 68.5% | -68% (active) | 71.3% | 89.1% | 47.6% | -88.5% (active) | -58% (active) | 48% | 1.88% (active) | 62.8% | 71.5% | 83.8% | 70.5% | 81.9% | 88.8% | -63.9% (active)
15 | COc1ccc(-c2ncc(-c3ccccc3)[nH]2)cc1OC | 101% | 100% | 218% | 112% | 112% | 93% | 108% | 110% | -10.5% (active) | 145% | 131% | 93.9% | 260% | 107% | 103% | 88.6% | 100% | 10.5% | 119%
16 | O=C1Nc2ccccc2/C1=C\c1cccc(/C=C2/C(=O)Nc3ccccc32)n1 | -15.9% (active) | 2.74% (active) | -70.8% (active) | -61.3% (active) | -60.9% (active) | -31.7% (active) | 10% | 6.25% (active) | -84.4% (active) | -85.7% (active) | -90.2% (active) | -24.1% (active) | -40.3% (active) | -52.3% (active) | -67.1% (active) | -81% (active) | -73.4% (active) | -65.8% (active) | -69.2% (active)
